# This excerpt belongs to a sample that is enriched for the strongest signals.
# B1: Clone646PsrP (Streptococcus pneumoniae) (protein)
# chain: MDHHHHHHHHASENLYFQGAPAINASLNIAKSETKVYTGEGVDSVYRVPIYYKLKVTNDGSKLTFTYTVTYVNPKTNDLGNISSMRPGYSIYNSGTSTQTMLTLGSDLGKPSGVKNYITDKNGRQVLSYNTSTMTTQGSGYTWGNGAQMNGFFAKKGYGLTSSWTVPITGTDTSFTFTPYAARTDRIGINYFNGGGKVVESSTTSQSLSQSKSLSVSAS
# Tests used:
# Experiment in all cases: glycan array binding signal (z-score within array); higher = stronger binding
# Conditions in all cases: glycan notation: IUPAC condensed, linker removed
# [1] = target: Fuc(a1-2)Gal(b1-3)[Fuc(a1-4)]GlcNAc(b1-2)Man(a1-3)[Fuc(a1-2)Gal(b1-3)[Fuc(a1-4)]GlcNAc(b1-2)Man(a1-3)]Man(b1-4)GlcNAc(b1-4)GlcNAc
# How it was run: (§1)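 From the Consortium for Functional Glycomics database, 3228 arrays were curated, keeping only those whose protein sequence was available. Binding is given as a within-array Z-score averaged across arrays sharing a protein sequence and across linkers. Negative Z-scores can be read as non-binding.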
# [2] = target: Fuc(a1-2)Gal(b1-4)GlcNAc(b1-2)Man(a1-3)[Fuc(a1-2)Gal(b1-4)GlcNAc(b1-2)Man(a1-6)]Man(b1-4)GlcNAc(b1-4)[Fuc(a1-6)]GlcNAc
# How it was run: as §1
# [3] = target: Fuc(a1-2)Gal(b1-4)GlcNAc(b1-3)Gal(b1-4)GlcNAc
# How it was run: as §1
# [4] = target: Fuc(a1-2)Gal(b1-4)GlcNAc(b1-6)GalNAc
# How it was run: as §1
# [5] = target: Fuc(a1-2)Gal(b1-4)[Fuc(a1-3)]GlcNAc
# How it was run: as §1
# Fuc(a1-2)[Gal(a1-3)]Gal = target: Fuc(a1-2)[Gal(a1-3)]Gal
# How it was run: as §1
# [6] = target: Fuc(a1-2)[Gal(a1-4)]Gal(b1-4)GlcNAc
# How it was run: as §1
# [7] = target: Fuc(a1-2)[GalNAc(a1-3)]Gal(b1-3)GlcNAc(b1-2)Man(a1-3)[Fuc(a1-2)[GalNAc(a1-3)]Gal(b1-3)GlcNAc(b1-2)Man(a1-6)]Man(b1-4)GlcNAc(b1-4)GlcNAc
# How it was run: as §1
# [8] = target: Fuc(a1-2)[GalNAc(a1-3)]Gal(b1-4)GlcNAc(b1-3)Gal(b1-4)GlcNAc
# How it was run: as §1
# [9] = target: Fuc(a1-2)[GalNAc(a1-3)]Gal(b1-4)GlcNAc(b1-3)GalNAc
# How it was run: as §1
# Fuc(a1-3)GlcNAc = target: Fuc(a1-3)GlcNAc
# How it was run: as §1
# [10] = target: Fuc(a1-3)[Gal(b1-4)]GlcNAc(b1-2)Man(a1-3)[Fuc(a1-3)[Gal(b1-4)]GlcNAc(b1-2)Man(a1-6)]Man(b1-4)GlcNAc(b1-4)GlcNAc
# How it was run: as §1
# [11] = target: Fuc(a1-3)[GalNAc(b1-4)]GlcNAc
# How it was run: as §1
# Fuc(b1-3)GlcNAc = target: Fuc(b1-3)GlcNAc
# How it was run: as §1
# [12] = target: Gal(a1-4)Gal(b1-4)GlcNAc(b1-2)Man(a1-3)[Gal(a1-4)Gal(b1-4)GlcNAc(b1-2)Man(a1-6)]Man(b1-4)GlcNAc(b1-4)GlcNAc
# How it was run: as §1
# Gal(a1-6)Glc = target: Gal(a1-6)Glc
# How it was run: as §1
# Gal(b1-2)Gal = target: Gal(b1-2)Gal
# How it was run: as §1
# [13] = target: Gal(b1-3)GlcNAc(b1-2)Man(a1-3)[Gal(b1-3)GlcNAc(b1-2)Man(a1-6)]Man(b1-4)GlcNAc(b1-4)[Fuc(a1-6)]GlcNAc
# How it was run: as §1
# [14] = target: Gal(b1-3)GlcNAc(b1-2)[Gal(b1-3)GlcNAc(b1-6)]Man(a1-6)[Gal(b1-3)GlcNAc(b1-2)Man(a1-3)]Man(b1-4)GlcNAc(b1-4)GlcNAc
# How it was run: as §1
# [15] = target: Gal(b1-3)[Fuc(a1-4)]GlcNAc(b1-3)Gal(b1-4)[Fuc(a1-3)]GlcNAc
# How it was run: as §1
# [16] = target: Gal(b1-3)[Fuc(a1-4)]GlcNAc(b1-6)GalNAc
# How it was run: as §1
# [17] = target: Gal(b1-3)[GlcNAc(b1-6)]GalNAc
# How it was run: as §1
# Gal(b1-4)Glc = target: Gal(b1-4)Glc
# How it was run: as §1
# [18] = target: Gal(b1-4)GlcNAc(b1-2)Man(a1-3)[Gal(b1-4)GlcNAc(b1-2)Man(a1-6)][GlcNAc(b1-4)]Man(b1-4)GlcNAc(b1-4)[Fuc(a1-6)]GlcNAc
# How it was run: as §1
# [19] = target: Gal(b1-4)GlcNAc(b1-2)[Gal(b1-4)GlcNAc(b1-4)]Man(a1-3)[GlcNAc(b1-4)][Gal(b1-4)GlcNAc(b1-2)[Gal(b1-4)GlcNAc(b1-6)]Man(a1-6)]Man(b1-4)GlcNAc(b1-4)GlcNAc
# How it was run: as §1
# [20] = target: Gal(b1-4)GlcNAc(b1-2)[Gal(b1-4)GlcNAc(b1-6)]Man(a1-6)[GlcNAc(b1-4)][Gal(b1-4)GlcNAc(b1-2)Man(a1-3)]Man(b1-4)GlcNAc(b1-4)GlcNAc
# How it was run: as §1
# [21] = target: Gal(b1-4)GlcNAc(b1-3)Gal(b1-4)GlcNAc(b1-2)Man(a1-3)[Gal(b1-4)GlcNAc(b1-3)Gal(b1-4)GlcNAc(b1-2)Man(a1-6)]Man(b1-4)GlcNAc(b1-4)GlcNAc
# How it was run: as §1
# [22] = target: Gal(b1-4)GlcNAc(b1-3)Gal(b1-4)GlcNAc(b1-2)[Gal(b1-4)GlcNAc(b1-3)Gal(b1-4)GlcNAc(b1-6)]Man(a1-6)[Gal(b1-4)GlcNAc(b1-3)Gal(b1-4)GlcNAc(b1-2)Man(a1-3)]Man(b1-4)GlcNAc(b1-4)[Fuc(a1-6)]GlcNAc
# How it was run: as §1
# [23] = target: Gal(b1-4)GlcNAc(b1-3)Gal(b1-4)GlcNAc(b1-3)Gal(b1-4)GlcNAc
# How it was run: as §1
# [24] = target: Gal(b1-4)GlcNAc(b1-3)Gal(b1-4)GlcNAc(b1-3)Gal(b1-4)GlcNAc(b1-2)[Gal(b1-4)GlcNAc(b1-3)Gal(b1-4)GlcNAc(b1-3)Gal(b1-4)GlcNAc(b1-6)]Man(a1-6)[Gal(b1-4)GlcNAc(b1-3)Gal(b1-4)GlcNAc(b1-3)Gal(b1-4)GlcNAc(b1-2)Man(a1-3)]Man(b1-4)GlcNAc(b1-4)[Fuc(a1-6)]GlcNAc
# How it was run: as §1
binder,measurement,setting,value
B1,glycan array binding signal (z-score),[1],1.88
same,glycan array binding signal (z-score),[2],0.523
same,glycan array binding signal (z-score),[3],-0.74
same,glycan array binding signal (z-score),[4],2.58
same,glycan array binding signal (z-score),[5],0.085
same,glycan array binding signal (z-score),Fuc(a1-2)[Gal(a1-3)]Gal,-0.314
same,glycan array binding signal (z-score),[6],0.495
same,glycan array binding signal (z-score),[7],-0.761
same,glycan array binding signal (z-score),[8],-0.638
same,glycan array binding signal (z-score),[9],0.378
same,glycan array binding signal (z-score),Fuc(a1-3)GlcNAc,0.18
same,glycan array binding signal (z-score),[10],-0.096
same,glycan array binding signal (z-score),[11],0.979
same,glycan array binding signal (z-score),Fuc(b1-3)GlcNAc,1.31
same,glycan array binding signal (z-score),[12],-0.434
same,glycan array binding signal (z-score),Gal(a1-6)Glc,0.015
same,glycan array binding signal (z-score),Gal(b1-2)Gal,2.94
same,glycan array binding signal (z-score),[13],-0.421
same,glycan array binding signal (z-score),[14],9.03
same,glycan array binding signal (z-score),[15],-0.797
same,glycan array binding signal (z-score),[16],-0.757
same,glycan array binding signal (z-score),[17],0.41
same,glycan array binding signal (z-score),Gal(b1-4)Glc,0.581
same,glycan array binding signal (z-score),[18],-0.984
same,glycan array binding signal (z-score),[19],-0.776
same,glycan array binding signal (z-score),[20],-0.887
same,glycan array binding signal (z-score),[21],0.169
same,glycan array binding signal (z-score),[22],-0.263
same,glycan array binding signal (z-score),[23],-0.913
same,glycan array binding signal (z-score),[24],-0.442

# Source: the supplement of paper PMC8728848
